Measured values from PubChem BioAssay.
A number with no mark means an inactive call. For some of these results: Results with a measured potency or affinity are listed apart. The source made the active and inactive calls. Unless noted, no rule for the calls is given here.

How the values were obtained:
[1] = antimalarial activity against Dd2 strain (AID 2302;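 active = growth inhibition above 50% at the single 2 µM test dose, taken to imply half-maximal potency below 2 µM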;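 also: 0% = DMSO untreated growth and 100% = chloroquine plus artemisinin killed control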); details: P. falciparum Dd2 in RBCs, LDH growth readout, 72 h; at 2 µM; active compounds read high
[2] = human hepatoma cell viability loss – ATP luminescence, cytotoxicity control for P. falciparum antimalarial project, primary screen (AID 2303;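 active = inhibition above 50%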;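 also: 0% = DMSO wells and 100% = digitonin-killed cells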); details: HepG2 viability, 24-48 h, at 10 µM, active compounds read high
[3] = target: L-lactate dehydrogenase (Plasmodium falciparum (isolate CDC / Honduras)) (UniProt Q27743); experiment: PfLDH activity inhibition – cell lysate, 3D7 strain, counter-screen for P. falciparum growth inhibition project (AID 2304);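 also: 0% = vehicle and 100% = reference inhibitor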; details: P. falciparum 3D7 crude extract, LDH APAD/NBT absorbance; at 2 µM; active compounds read high
Sequence of L-lactate dehydrogenase (Plasmodium falciparum (isolate CDC / Honduras)) (Q27743 whole entry, looked up): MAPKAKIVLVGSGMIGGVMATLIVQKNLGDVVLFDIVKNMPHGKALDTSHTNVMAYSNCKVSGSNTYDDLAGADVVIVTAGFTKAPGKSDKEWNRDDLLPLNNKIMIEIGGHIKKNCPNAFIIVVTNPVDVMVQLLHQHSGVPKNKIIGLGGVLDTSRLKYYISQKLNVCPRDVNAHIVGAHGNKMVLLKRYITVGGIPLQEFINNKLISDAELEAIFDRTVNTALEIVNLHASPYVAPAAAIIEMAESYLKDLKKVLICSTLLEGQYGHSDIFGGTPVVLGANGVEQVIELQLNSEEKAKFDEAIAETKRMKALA

[4] = inhibition of 3D7 malaria parasite growth – strain 3D7 (AID 2306);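 also: 0% = DMSO wells and 100% = chloroquine plus artemisinin control wells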; details: P. falciparum 3D7 erythrocytic growth, LDH absorbance, 72 h; at 2 µM; active compounds read high
[5] = target: Calcium-dependent protein kinase 1 (Plasmodium falciparum (isolate 3D7)) (UniProt P62344); experiment: PfCDPK1 kinase inhibitors, biochemical, TCAMS library (AID 1159585; cut-off not given, nearly all actives have IC50 up to about 0.98 µM;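 also: inhibitors leave more ATP so luminescence rises with inhibition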); details: recombinant PfCDPK1, Kinase-Glo ATP depletion luminescence
Sequence of Calcium-dependent protein kinase 1 (Plasmodium falciparum (isolate 3D7)) (P62344 whole entry, looked up): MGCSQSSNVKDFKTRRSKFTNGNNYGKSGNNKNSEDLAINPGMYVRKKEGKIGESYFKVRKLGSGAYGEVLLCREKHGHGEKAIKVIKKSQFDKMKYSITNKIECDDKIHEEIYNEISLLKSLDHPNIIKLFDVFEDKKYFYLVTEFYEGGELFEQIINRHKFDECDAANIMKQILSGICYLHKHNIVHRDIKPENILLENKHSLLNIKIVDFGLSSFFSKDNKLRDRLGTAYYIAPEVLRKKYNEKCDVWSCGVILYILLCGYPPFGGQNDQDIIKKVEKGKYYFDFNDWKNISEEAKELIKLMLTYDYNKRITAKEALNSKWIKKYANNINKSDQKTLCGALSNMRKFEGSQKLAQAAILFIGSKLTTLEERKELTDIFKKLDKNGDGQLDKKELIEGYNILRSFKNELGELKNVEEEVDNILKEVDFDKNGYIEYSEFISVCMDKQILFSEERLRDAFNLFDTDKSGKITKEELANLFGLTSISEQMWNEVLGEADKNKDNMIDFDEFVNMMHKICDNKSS

[6] = target: Plasmodium falciparum protein kinase 6 (PK6, PF3D7_1337100) (UniProt Q8IDW1); experiment: PfPK6 kinase inhibitors, biochemical, TCAMS library (AID 1159586); details: recombinant PfPK6, Kinase-Glo ATP depletion luminescence
Sequence of Plasmodium falciparum protein kinase 6 (PK6, PF3D7_1337100) (Q8IDW1 1-305): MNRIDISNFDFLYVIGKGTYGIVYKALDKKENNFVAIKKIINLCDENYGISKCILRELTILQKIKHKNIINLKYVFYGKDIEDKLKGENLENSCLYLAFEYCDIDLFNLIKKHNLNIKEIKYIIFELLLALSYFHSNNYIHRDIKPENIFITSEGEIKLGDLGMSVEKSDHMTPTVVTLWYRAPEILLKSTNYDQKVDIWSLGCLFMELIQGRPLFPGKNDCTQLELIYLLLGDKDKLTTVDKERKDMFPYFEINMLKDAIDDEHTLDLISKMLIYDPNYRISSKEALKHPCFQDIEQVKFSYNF

[7] = target: Protein kinase 7 (PK7), Plasmodium falciparum 3D7 (PF3D7_0213400) (UniProt Q7YTF7); experiment: inhibition of Plasmodium PK7 catalytic activity – biochemical, TCAMS antimalarial set, Kinase-Glo luminescence (AID 1159587); details: recombinant PfPK7, Kinase-Glo ATP depletion luminescence
Sequence of Protein kinase 7 (PK7), Plasmodium falciparum 3D7 (PF3D7_0213400) (Q7YTF7 1-343): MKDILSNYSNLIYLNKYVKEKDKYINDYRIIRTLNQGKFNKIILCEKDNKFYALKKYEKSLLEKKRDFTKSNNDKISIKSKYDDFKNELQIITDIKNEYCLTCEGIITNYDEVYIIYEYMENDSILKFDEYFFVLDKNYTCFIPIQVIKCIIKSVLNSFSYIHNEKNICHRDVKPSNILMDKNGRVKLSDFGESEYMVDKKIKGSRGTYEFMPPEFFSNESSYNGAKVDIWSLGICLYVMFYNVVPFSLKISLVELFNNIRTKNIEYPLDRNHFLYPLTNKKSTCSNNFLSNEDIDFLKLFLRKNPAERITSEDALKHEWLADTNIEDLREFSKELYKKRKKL

[8] = target: Calcium-dependent protein kinase 4 (Plasmodium falciparum (isolate 3D7)) (UniProt Q8IBS5); experiment: PfCDPK4 kinase inhibitors, biochemical, TCAMS library (AID 1159588; cut-off not given, nearly all actives have IC50 up to about 0.91 µM); details: recombinant PfCDPK4, Kinase-Glo ATP depletion luminescence
Sequence of Calcium-dependent protein kinase 4 (Plasmodium falciparum (isolate 3D7)) (Q8IBS5 whole entry, looked up): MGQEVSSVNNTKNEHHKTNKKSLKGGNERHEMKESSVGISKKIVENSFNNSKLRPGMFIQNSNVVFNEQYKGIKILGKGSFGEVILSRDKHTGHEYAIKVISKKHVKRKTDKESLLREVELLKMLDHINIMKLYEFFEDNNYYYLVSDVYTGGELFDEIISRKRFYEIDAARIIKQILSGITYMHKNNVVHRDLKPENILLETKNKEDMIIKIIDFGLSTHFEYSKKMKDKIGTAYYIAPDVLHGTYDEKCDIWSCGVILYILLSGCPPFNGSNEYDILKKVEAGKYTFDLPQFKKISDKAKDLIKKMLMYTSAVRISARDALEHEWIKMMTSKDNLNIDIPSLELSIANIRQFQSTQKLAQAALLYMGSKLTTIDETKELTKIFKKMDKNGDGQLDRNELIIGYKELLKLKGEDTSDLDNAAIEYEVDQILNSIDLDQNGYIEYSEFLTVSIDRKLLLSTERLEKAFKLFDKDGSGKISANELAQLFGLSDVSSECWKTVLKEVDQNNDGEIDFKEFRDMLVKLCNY

Row | Compound | growth inhibition [1] | inhibition [2] | inhibition [3] [%] | growth inhibition [4] | outcome [5] | outcome [6] | outcome [7] | outcome [8]
1 | O=C(/C=C/c1ccc(Cl)c(Cl)c1)NCCCCCN1CCN(C(=O)Nc2ccc(C(F)(F)F)cc2)CC1 | -1% | 26% | -5 | 99% (active) | inactive | inactive | inactive | inactive
2 | Clc1ccc(-n2cnc3c(Nc4ccc(Oc5ccccc5)cc4)ncnc32)cc1Cl | 65% (active) | 4% | 0 | 99% (active) | inactive | inactive | inactive | inactive
3 | COC(=O)c1cccc(CNCc2cccc(-c3ccc(-c4nc5ccc(C(F)(F)F)cc5[nH]4)cc3)c2)c1 | 83% (active) | 13% | 3 | 102% (active) | inactive | inactive | inactive | inactive
4 | O=C(/C=C/c1cccc2c1OCO2)Nc1ccnc2ccncc12 | 35% | 17% | -4 | 90% (active) | inactive | inactive | inactive | inactive
5 | O=S(=O)(Nc1cccc(CCN2CCC(N3CCCCC3)CC2)c1)c1cccc2ccccc12 | 63% (active) | 23% | 2 | 99% (active) | inactive | inactive | inactive | inactive
6 | O=C(NC1CC1)c1cnc(N2CCC(c3ccccc3)CC2)c(Cl)c1 | 95% (active) | 6% | 0 | 94% (active) | inactive | inactive | inactive | inactive
7 | CC(C)[C@H]1CC[C@H](C)C[C@@H]1OC(=O)N[C@@H](Cc1ccc(O)cc1)C(=O)NC1CCN(Cc2ccc(OCCCN(C)C)cc2)C1 (stereo not given in full) | 64% (active) | 27% | 4 | 99% (active) | inactive | inactive | inactive | inactive
8 | Cc1cc(CN2CC[C@H](NC(=O)c3ccc(Cl)c(Cl)c3)C2)ccc1OC1CCN(Cc2ccccc2)CC1 | 29% | 59% (active) | -2 | 98% (active) | inactive | inactive | inactive | inactive
9 | O=c1cc(NCCCNCc2cc(C(F)(F)F)ccc2F)[nH]c2ccccc12 | 43% | 0% | -2 | 94% (active) | inactive | inactive | inactive | inactive
10 | CC(=O)c1ccc(N2C(=O)C3C(Cc4ccc(OC(C)(C)C)cc4)NC4(C(=O)N(Cc5ccc(C(C)(C)C)cc5)c5ccccc54)C3C2=O)cc1 (stereo not given) | 81% (active) | 13% | 4 | 86% (active) | inactive | inactive | inactive | inactive
11 | O=C(/C=C/c1ccc(Cl)c(Cl)c1)NCCCCCN1CCC(NC(=O)NC2CCCCCC2)CC1 | 41% | 15% | -3 | 99% (active) | inactive | inactive | inactive | inactive
12 | COc1cc(Cc2cnc(N)nc2N)cc(OCCCCC2SC(=O)NC2=O)c1Br (stereo not given) | -2% | 15% | 4 | 94% (active) | inactive | inactive | inactive | inactive
13 | Cc1cc(C(=O)NC2CCN(Cc3ccccc3)CC2)ccc1-c1nc2cc(Cl)c(Cl)cc2[nH]1 | 32% | 7% | 0 | 96% (active) | inactive | inactive | inactive | inactive
14 | CCOC(=O)c1ccc(NCc2ccccn2)cc1 | -2% | -3% | -6 | 99% (active) | inactive | inactive | inactive | inactive
15 | CC(Cc1ccc(OCCN2CCN(c3cccc(Cl)c3)CC2)cc1)NCC(O)c1cccc(Cl)c1 (stereo not given) | 91% (active) | 48% | 3 | 93% (active) | inactive | inactive | inactive | inactive
16 | CC(C)Cc1ccc(N2CCN(CCCCNC(=O)c3ccc(NC(=O)c4ccc(Cl)c(Cl)c4)cc3)CC2)cc1 | 25% | 21% | 0 | 94% (active) | inactive | inactive | inactive | inactive
17 | CS(=O)(=O)c1ccc(CCNCc2ccc(-c3ccc(CNC4Cc5ccccc5C4)cc3)nc2)cc1 | 80% (active) | 18% | -3 | 100% (active) | inactive | inactive | inactive | inactive
18 | O=C(c1cccc(-c2cccc(-c3nc4ccccc4[nH]3)c2)c1)N1CCCCC1CN1CCC(O)C1 (stereo not given) | 56% (active) | 66% (active) | 2 | 100% (active) | inactive | inactive | inactive | inactive
19 | Fc1ccc2[nH]c3c(NCCN4CCCCC4)ncnc3c2c1 | 44% | 24% | 0 | 99% (active) | inactive | inactive | inactive | inactive
20 | CC[C@H](C)[C@@H](C(=O)N1CCOCC1)N1CC[C@H](NS(=O)(=O)CC(C)(C)c2ccc(Cl)cc2)C1=O | 95% (active) | -1% | 1 | 101% (active) | inactive | inactive | inactive | inactive
